A549 tox-1 – Nrf2 qHTS screen for inhibitors: counterscreen for cytotoxicity; A549 ARE-Fluc cells, CellTiter-Fluor viability, 18-24 h; Potency, µM (doses to about 46 µM), for the others: top-dose activity change, negative = cytotoxicity, hits mostly inhibitors; actives 0.16% (n = 390,000); AID 504648, 2011; note: % is set by controls: 0 for no effect and ±100 for the full control effect
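Cytotoxicity counterscreen: CellTiter-Fluor fluorescence was measured in A549 ARE_Fluc cells after 18-24 h of compound exposure in a concentration series. The subsequent BugLite luminescent read reports ARE-luciferase activity.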
ELG1 repair inh – qHTS screen for small molecules that inhibit ELG1-dependent DNA repair in human embryonic kidney (HEK293T) cells expressing luciferase-tagged ELG1; HEK293T ELG1-luciferase reporter, luminescence, 16 h; DNA damage induced by 5-fluorouridine; Potency, µM (highest dose often 46.1 µM), for inactives: top-dose activity change, negative = inhibition, usual class: inhibitors; actives 2.3% (n = 330,000); note: % is set by controls: 0 for no effect and ±100 for the full control effect; nearly all actives have a fitted effect of over 55% in size
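5-Fluorouridine DNA damage + compound/DMSO, 2,000 cells/well, 16 h, 37 °C/5% CO2. ONE-Glo, 30 min RT, luminescence. Readout = decrease in reporter signal.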
Nrf2 ARE act – qHTS of Nrf2 Activators. AREc32 ARE-luciferase reporter (MCF7-derived line), luminescence, 24 h. Potency, µM (series often up to 46.1 µM), for inactives: at the top dose activation, usual class: activators. actives 0.31% (n = 410,000). AID 624171, 2012; note: % of control where 0% means no effect; nearly all actives have a fitted effect of over 65% in size
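Luminescent ARE reporter assay in AREc32_Fluc cells: overnight plating at 37 deg C, 24 hr compound incubation, Steady-Glo added, 30 min RT before reading.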
Nrf2 block – Nrf2 qHTS screen for inhibitors; A549 ARE-Fluc reporter, luciferase luminescence, 18-24 h; Potency, µM (top dose mostly 46 µM), for the others: at the highest dose activity change, negative = inhibition, actives largely listed as inhibitors; actives 2.1% (n = 360,000); note: % is set by controls: 0 for no effect and ±100 for the full control effect; nearly all actives have a fitted effect of over 60% in size
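Cells were seeded and rested 2 h, then exposed to compounds for 18-24 h. CellTiter-Fluor was read first as a viability measure. BugLite was added 15 min before the final luminescent read of ARE-luciferase activity in A549 cells.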
FLuc enzyme inh – Nrf2 qHTS screen for inhibitors: Purified Fluc Biochemical Counterscreen for Hit Validation. shares compounds with Nrf2 block. purified firefly luciferase, luminescence inhibition. Potency, µM (series often up to 57.5 µM), inactives show at the highest dose activity change, negative = inhibition, most hits filed as inhibitors. actives 4% (n = 1,400). AID 720522, 2013; note: % is set by controls: 0 for no effect and ±100 for the full control effect; nearly all actives have a fitted effect of over 65% in size
Target sequence (P08659 whole entry, looked up): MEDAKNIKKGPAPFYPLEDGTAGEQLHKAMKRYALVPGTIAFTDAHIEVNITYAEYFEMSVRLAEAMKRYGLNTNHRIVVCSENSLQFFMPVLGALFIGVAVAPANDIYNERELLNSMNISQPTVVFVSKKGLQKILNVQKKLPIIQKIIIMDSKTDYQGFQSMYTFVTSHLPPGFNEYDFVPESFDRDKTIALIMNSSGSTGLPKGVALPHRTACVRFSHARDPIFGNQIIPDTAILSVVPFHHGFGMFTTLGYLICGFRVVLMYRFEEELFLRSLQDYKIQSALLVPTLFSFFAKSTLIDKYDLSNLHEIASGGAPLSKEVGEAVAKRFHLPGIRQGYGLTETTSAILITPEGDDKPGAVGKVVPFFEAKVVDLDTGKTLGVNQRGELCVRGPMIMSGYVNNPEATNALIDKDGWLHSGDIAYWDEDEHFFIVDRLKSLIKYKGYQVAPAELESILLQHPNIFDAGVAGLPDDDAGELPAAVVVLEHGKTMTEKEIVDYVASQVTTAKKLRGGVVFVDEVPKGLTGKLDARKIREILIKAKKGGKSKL
A549 tox-2 – Nrf2 qHTS screen for inhibitors: A549 ARE-Fluc Cytotoxicity Counterscreen for Hit Validation; shares compounds with Nrf2 block; A549 ARE-Fluc cells, cytotoxicity counterscreen; Potency, µM (doses to about 46.1 µM), without a hit: at the highest dose activity change, negative = cytotoxicity, hits mostly inhibitors; actives 2% (n = 1,400);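 note: cells exposed to compounds for 18 to 24 hours; % is set by controls: 0 for no effect and ±100 for the full control effect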
ARE-Fluc inh – Nrf2 qHTS screen for inhibitors: Nrf2 A549 ARE-Fluc Confirmation Assay for Hit Validation; Potency, µM (doses to about 46.1 µM), inactives show at the top dose activity change, negative = inhibition, most hits filed as inhibitors; shares compounds with Nrf2 block; A549 ARE-firefly luciferase reporter, luminescence; actives 74% (n = 1,400); AID 720524, 2013; note: % is set by controls: 0 for no effect and ±100 for the full control effect; nearly all actives have a fitted effect of over 65% in size
* marks the source's active call; other numbers are inactive results; ? = inconclusive; . = no result given. Rows were chosen to be rich in hits. Some 3.7% of all compounds tested hit in one or more screens of this group. Calls come from the whole dose curve; as a rule, active = well fitted curve in the direction sought with a large enough effect; inconclusive = small, poorly fitted or top-dose-only effect, or another doubt; inactive = no such curve, though single readings can be large; an effect the other way counts as inactive or inconclusive. Potency is the fitted concentration of half-maximal effect.

SMILES | A549 tox-1 | ELG1 repair inh | Nrf2 ARE act | Nrf2 block | FLuc enzyme inh | A549 tox-2 | ARE-Fluc inh
COC(=O)c1ccccc1NC(=O)CSc1nc(C)cc(C)n1 | 13% | 0% | 0% | -10% | . | . | .
CCN1CCN(CCNC(=O)c2ccc(/C=C3\Sc4ccccc4N(Cc4ccccc4F)C3=O)cc2)CC1 | -11% | -2% | 7% | 3% | . | . | .
Cc1ccc(NC(=O)c2cc3ccccc3o2)cc1Cl | -12% | ? | 13% | ? | . | . | .
COc1ccc(-c2csc3ncnc(N4CCN(S(=O)(=O)c5ccc(C(C)=O)cc5)CC4)c23)cc1 | -4% | ? | ? | ? | . | . | .
CCCCOc1cccc(C(=O)Nc2ccc3oc(-c4cccnc4)nc3c2)c1 | -11% | . | -1% | 6.5µM* | -16% | -1% | 7.3µM*
Cc1ccc(C(=O)n2nc(-c3cccnc3)nc2N)cc1 | -18% | -3% | -3% | 1.3µM* | -1% | 6% | 4.6µM*
Cc1cccc(Cl)c1NC(=O)N1CCCN(c2nc3ccc(Cl)cc3s2)CC1 | ? | 7% | 7% | 9.2µM* | -16% | -30% | 9.2µM*
O=C(c1cnc(Cl)c(Cl)c1)N1CCN(S(=O)(=O)c2cccs2)CC1 | . | . | 1% | . | . | . | .
CC1CC2C(C(O)CC3(C)C2CCC3(O)C(=O)CO)C2(C)C=CC(=O)C=C12 (configuration not stated) | -5% | . | 0% | 0.046µM* | -1% | -14% | 0.041µM*
O=C(c1cccc(S(=O)(=O)N2CCCC2)c1)N1CCN(c2ccccc2)CC1 | -9% | ? | -1% | ? | . | . | .
O=C(COc1ccc(S(=O)(=O)NC2CCCC2)cc1)N1CCCCC1 | -6% | 0% | -1% | -31% | . | . | .
C[C@H](CO)N1C[C@H](C)[C@@H](CN(C)C(=O)NC2CCCCC2)Oc2c(NC(=O)CCC(F)(F)F)cccc2C1=O | 6% | -6% | 0% | -4% | . | . | .
COc1ccc(NC2=C3CC(C)CC=C3N(c3ccc(OC)cc3)C2=O)cc1 (configuration not stated) | -5% | ? | 3% | 15% | . | . | .
O=C1CC(c2ccco2)Cc2[nH]c(=O)c(C(=O)Nc3ccccc3)cc21 (configuration not stated) | . | . | . | . | -17% | -10% | ?
CC[n+]1ccc(/C=C/c2c[nH]c3ccccc23)cc1 | ? | ? | 5% | 1.3µM* | -1% | ? | 4.6µM*
CC(C)(C)c1cc(CCC(=O)NNC(=S)NC(=O)c2ccccc2)cc(C(C)(C)C)c1O | ? | 17% | -1% | 2.9µM* | 1% | -9% | 15µM*
O=C(Nc1ccccc1Cl)c1cc(C2CCCN(C(=O)c3cccc(O)c3)C2)on1 (configuration not stated) | . | . | 8% | . | . | . | .
O=C(C1=COCCO1)N(Cc1nnc(-c2ccccc2Cl)o1)C1CC1 | 0% | ? | 0% | -4% | . | . | .
C1=C2C[N+]3(CCCC3)CC2Cc2ccc3ccccc3c21 (configuration not stated) | -17% | -12% | -2% | 2.1µM* | -1% | -13% | 7.3µM*
COc1cc(Cl)c(C)cc1NC(=O)CSc1sc2c(O)cc(=O)[nH]c2c1C#N | 4% | 14% | 0% | 1% | . | . | .
COc1cc(C(=O)Nc2sc3c(c2C(=O)O)CCC(C)C3)cc(OC)c1OC (configuration not stated) | -11% | 2.9µM* | 0% | 5.2µM* | -18% | -20% | 7.3µM*
FC(F)(F)c1cccc(Nc2nc3nonc3nc2Nc2ccc(Cl)cc2)c1 | 2.9µM* | . | -3% | 0.58µM* | ? | 4.6µM* | 1µM*

Assay outcomes: PubChem BioAssay, National Center for Advancing Translational Sciences (NCATS)
